PubChem BioAssay
Entries with a potency or affinity are not part of this list. Results filed as inconclusive are left out. The source made the active and inactive calls. Unless noted, no rule for the calls is given here.

Experiments:
[1] = cytotoxicity in PAX8-dependent RMG-1 cells, dose response, cell-based, cherry-pick (AID 687029;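 active = signal drop whose fitted half-maximal concentration is at most twice the top valid dose, in every test run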;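 also: cells exposed to compound for 96 hours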); details: RMG-1 viability, CellTiterGlo ATP luminescence, 96 h; series mostly up to 35 µM
[2] = inhibitors of CMV-promoter luciferase reporter, dose response, counter-screen for Pax8 inhibitor project, cell-based, HEK293, luminescence, dry powder (AID 743020;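 active = signal-lowering compounds whose fitted half-maximal concentration is at or below twice the top tested dose in every run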;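 also: HEK293 cells stably expressing the CMV luciferase reporter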); details: SteadyGlo luminescence, 24 h; series mostly up to 35 µM
[3] = non-specific cell cytotoxicity, dose response, cytotoxicity control for PAX8 inhibitor project, plate reader, dry powder samples (AID 743021); details: cell line, non-specific cytotoxicity counter-screen; series mostly up to 35 µM
[4] = IGROV1 ovarian cancer cell cytotoxicity, dose response, PAX8 inhibitor project, plate reader, dry powder samples (AID 743043); details: series mostly up to 35 µM;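 also: more negative means fewer viable cells or more cytotoxicity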
[5] = NIH:OVCAR-3 ovarian cancer cell cytotoxicity, dose response, PAX8 inhibitor project, plate reader, dry powder samples (AID 743044); details: NIH:OVCAR-3 ovarian cancer cell viability; max activity: at 35 µM, hits give low values unless noted; series mostly up to 50 µM
[6] = IOSE-T80 ovarian epithelial cell cytotoxicity, dose response, cytotoxicity control for PAX8 inhibitor project, plate reader, dry powder samples (AID 743045); details: IOSE-T80 ovarian epithelial cells; series mostly up to 35 µM;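 also: 0% = neutral control median and -100% = positive control median; more negative values mean more cell killing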
[7] = cytotoxicity in OVCAR8 ovarian cancer cells, dose response, PAX8 project, cell-based, plate reader, dry powder samples (AID 743197); details: series mostly up to 35 µM
[8] = A2780 ovarian cancer cell cytotoxicity, dose response, cytotoxicity control, plate reader, dry powder samples (AID 743046); details: series mostly up to 35 µM;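 also: 0% = neutral control wells and -100% = cytotoxic reference compound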
[9] = A549 cell cytotoxicity, dose response, cytotoxicity control, plate reader, cherry-pick, antagonist series (AID 743412); details: series mostly up to 26 µM;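 also: 0% = neutral control wells and -100% = positive control wells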
[10] = HepG2 cell cytotoxicity, dose response, cytotoxicity control, plate reader, cherry-pick, antagonist series (AID 743416); details: series mostly up to 26 µM;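 also: 0% = neutral control wells and -100% = positive control wells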
[11] = target: Melanocortin receptor 4 (Homo sapiens) (UniProt P32245); assay: MC4R antagonists, dose response, counter-screen for LGR2 antagonist project, cell-based, plate reader, cherry pick (AID 743444); details: MC4R-expressing cells, antagonist mode; series mostly up to 35 µM

Measured: max activity

COc1cccc2c1C(=O)c1c(O)c3c(c(O)c1C2=O)CC(O)(C(C)=NNC(=O)c1ccc(Cl)c(Cl)c1)CC3OC1CC(N)C(O)C(C)O1 (configuration not stated)
inactive: [1] | [2] | [3]

CC(C1CC1)N(Cc1ccccc1)C(=S)Nc1cccc(C(F)(F)F)c1 (configuration not stated)
inactive: [1] | [2] | [3]

O=C(Nc1ccc(C(F)(F)F)cc1)Nc1ccc2c(c1)[C@H]1C[C@H](CC(=O)N3CCc4ccccc4C3)O[C@H](CO)[C@H]1O2
inactive: [1] | [2] | [3] | [4] | [5] 20.8% [at 0.5 µM, hits give low values] | [6] | [7]

COc1ccc(C(=O)CN2C(=O)c3ccccc3S2(=O)=O)cc1
inactive: [1] | [2] | [3]

CN=c1scc(-c2cccs2)n1/N=C/c1ccccc1O
inactive: [1] | [2] | [3]

CCSc1nsc(NC(=O)Nc2cccc(F)c2)n1
inactive: [1] | [2] | [3]

C[C@H](CO)N1C[C@H](C)[C@H](CN(C)Cc2ccc(-c3ccccc3)cc2)Oc2ccc(NS(=O)(=O)c3ccc(F)cc3)cc2CC1=O
inactive: [1] | [2] | [3] | [4] | [5] -42.4% | [6] | [8]

COc1ccc(-c2ccc3c(c2)[C@@H]2[C@@H](CCN2C(=O)NC2CCCCC2)[C@H](CO)N3C)cc1
inactive: [1] | [2] | [3] | [4]

COC(=O)[C@]12CCCCC=C1N(Cc1cccc3ccccc13)C(=O)[C@H](CC(=O)N1CCN(C(=O)c3ccco3)CC1)C2
inactive: [1] | [2] | [3]

C[C@@H]1CN([C@@H](C)CO)S(=O)(=O)c2ccc(C#Cc3ccc(F)cc3)cc2O[C@@H]1CN(C)C(=O)NC1CCCCC1
inactive: [1] | [2] | [3] | [4] | [5] 23.4% [at 1 µM, hits give low values] | [6] | [8] | [7]

C=C1C(=O)[C@]23C[C@H]1CC[C@H]2[C@]1(C)[C@@H](OC(C)=O)CC[C@@](C)(C(=O)O)[C@H]1C[C@@H]3O
inactive: [1] | [2] | [3]

Cc1ccc(S(=O)(=O)Nc2cccc3c2O[C@@H](CN(C)Cc2ccc(Oc4ccccc4)cc2)[C@@H](C)CN([C@H](C)CO)C3=O)cc1
inactive: [1] | [2] | [3] | [4] | [5] 15.8% [at 1 µM, hits give low values] | [6] | [8] | [7]

C[C@@H]1CCCCO[C@@H](CN(C)Cc2ccc(C(F)(F)F)cc2)[C@H](C)CN([C@H](C)CO)C(=O)c2cc(NS(=O)(=O)c3cccs3)ccc2O1
inactive: [1] | [2] | [3] | [4] | [5] -15.8% | [6] | [8] | [7]

CCCCn1c(N)c(N(CCC(C)C)C(=O)COC(=O)c2ccc([N+](=O)[O-])s2)c(=O)[nH]c1=O
inactive: [1] | [2] | [3]

Oc1[nH]c2ccc(Br)cc2c1N=NC(=S)N1CCOCC1
inactive: [1] | [2] | [3]

COc1ccc(CN(C)C[C@H]2Oc3ccc(NC(=O)Nc4ccc5c(c4)OCO5)cc3CC(=O)N([C@H](C)CO)C[C@H]2C)cc1
inactive: [1] | [2] | [3] | [4] | [5] -9.48% [at 18 µM, hits give low values] | [6] | [8] | [7]

O=C1/C(=C/c2ccccc2)SC(=S)N1CC(=O)N1CCCCC1c1cccnc1 (configuration not stated)
not listed: [7] | [9] | [10] | [11]
inactive: all other assays above

COc1ccc(S(=O)(=O)Nc2ccc3c(c2)CC(=O)N([C@H](C)CO)C[C@H](C)[C@@H](CN(C)Cc2ccc(Cl)c(Cl)c2)O3)cc1
inactive: [1] | [2] | [3] | [4] | [5] 16.2% [at 16 µM, hits give low values] | [6] | [8] | [7]

C[C@@H]1CCCCO[C@@H](CN(C)Cc2ccc(Cl)c(Cl)c2)[C@H](C)CN([C@H](C)CO)C(=O)c2cc(NC(=O)Nc3ccc(C(F)(F)F)cc3)ccc2O1
inactive: [1] | [2] | [3] | [4] | [5] 52.8% [at 0.26 µM, hits give low values] | [6] | [8] | [7]

C[C@H]1CN([C@@H](C)CO)C(=O)Cc2cc(NC(=O)C3CC3)ccc2O[C@@H]1CN(C)Cc1ccc(-c2ccccc2)cc1
inactive: [1] | [2] | [3] | [4] | [6]

COc1cccc(S(=O)(=O)N(C)C[C@@H]2OCc3ccccc3-c3c(n(C)c4ccccc34)C(=O)N([C@H](C)CO)C[C@@H]2C)c1
inactive: [1] | [2] | [3] | [4] | [5] -14.8% | [6]

COc1ccc(S(=O)(=O)Nc2ccc3c(c2)C(=O)N([C@H](C)CO)C[C@H](C)[C@@H](CN(C)Cc2ccc(C(F)(F)F)cc2)OCCCC[C@H](C)O3)cc1
inactive: [1] | [2] | [3] | [4] | [5] -20.9% [at 0.5 µM, hits give low values] | [6] | [8] | [7]

C[C@@H]1CN([C@H](C)CO)C(=O)c2cc(NC(=O)Nc3ccc(C(F)(F)F)cc3)ccc2O[C@@H](C)CCCCO[C@H]1CN(C)Cc1ccccc1
inactive: [1] | [2] | [3] | [4] | [5] 12% [at 30 µM, hits give low values] | [6] | [8] | [7]

COc1cccc(-c2cnc3c(NC=O)cc(-c4ccc(OC)cc4OC)cn23)c1
inactive: [1] | [2] | [3]

Cc1cc(C(=O)Nc2cccc3c2O[C@H](CN(C)Cc2ccc(Oc4ccccc4)cc2)[C@@H](C)CN([C@H](C)CO)C3=O)n(C)n1
inactive: [1] | [2] | [3] | [4] | [5] -26.8% [at 16 µM, hits give low values] | [6] | [8]

O=C(Nc1ccc(F)cc1)N1CCCCN2[C@@H](CO)[C@@H](c3ccc(C#Cc4ccccc4)cc3)[C@@H]2C1
inactive: [1] | [2] | [3] | [8] | [7]

CCC(=O)N1CCN(c2ccc(NC(=O)c3ccc([N+](=O)[O-])o3)cc2Cl)CC1
inactive: [1] | [3]

C[C@@H]1CN([C@H](C)CO)C(=O)c2cc(NC(=O)Nc3ccccc3)ccc2O[C@@H](C)CCCCO[C@@H]1CN(C)Cc1ccc(C(F)(F)F)cc1
inactive: [1] | [2] | [3] | [6] | [8]

Cc1ccc(S(=O)(=O)N(C)C[C@@H]2Oc3cc(C#Cc4ccncc4)ccc3S(=O)(=O)N([C@H](C)CO)C[C@@H]2C)cc1
not listed: [5] | [9] | [10] | [11]
inactive: all other assays above

Cc1nc(SCC(=O)Nc2nc3ccccc3s2)c(C#N)c(C)c1C
inactive: [1] | [2] | [3] | [9]

Cc1ccc(S(=O)(=O)Nc2ccc3c(c2)C(=O)N([C@@H](C)CO)C[C@@H](C)[C@H](CN(C)Cc2ccc(C(F)(F)F)cc2)OCCCC[C@H](C)O3)cc1
inactive: [1] | [2] | [3] | [4] | [6] | [8]

C[C@@H]1CN([C@H](C)CO)C(=O)c2cc(NC(=O)NC3CCCCC3)ccc2O[C@@H](C)CCCCO[C@H]1CN(C)Cc1ccc(C(F)(F)F)cc1
inactive: [1] | [2] | [3] | [6]

CC(=O)Nc1ccc(S(=O)(=O)c2ccnc3cc(Cl)ccc23)cc1
inactive: [1] | [2] | [3] | [10] | [11]

Cc1ccc(S(=O)(=O)Nc2ccc3c(c2)nc(CCN2CCCC2)n3C)cc1
inactive: [1] | [2] | [3] | [4] | [6] | [8]

COc1cccc(S(=O)(=O)N2C[C@@H]3N[C@H](C2)C3c2ccc(/C=C/c3ccccc3)cc2)c1 (some centres not stated)
inactive: [1] | [2] | [8]

C[C@@H]1CCCCO[C@H](CN(C)C(=O)Cc2ccccc2)[C@@H](C)CN([C@@H](C)CO)C(=O)c2cc(NC(=O)Nc3ccc(C(F)(F)F)cc3)ccc2O1
inactive: [1] | [2] | [3] | [4] | [6]

Cn1nnnc1Sc1ncnc2scc(-c3cc4ccccc4o3)c12
inactive: [1] | [3]

CO[C@@H]1CN(C)C(=O)c2cc(NC(=O)c3ccc(-c4ccccc4)cc3)ccc2OC[C@H](C)NC[C@H]1C
inactive: [1] | [2] | [4] | [6] | [7]

COc1ccc(S(=O)(=O)N(C)C[C@H]2OCCCC[C@H](C)Oc3ccc(NS(=O)(=O)c4ccc(F)cc4)cc3C(=O)N([C@@H](C)CO)C[C@@H]2C)cc1
inactive: [1] | [2] | [4] | [6] | [8]

Cc1noc(C)c1S(=O)(=O)Nc1ccc2c(c1)C(=O)N([C@H](C)CO)C[C@H](C)[C@@H](CN(C)C(=O)Nc1ccc(C(F)(F)F)cc1)OCCCC[C@H](C)O2
inactive: [1] | [2] | [3] | [4] | [6] | [8]
